# S-ASM inh: Inhibitors of Secretory Acid Sphingomyelinase (S-ASM): qHTS; Sphingomyelin phosphodiesterase (Homo sapiens), P17405; placental ASM, HMU-PC fluorogenic substrate, 60 min; Potency, µM (doses to about 57.5 µM), for inactives: at the top dose activity change, negative = inhibition, actives largely listed as inhibitors; hit rate 0.006% among 340,000
#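 qHTS format. ASM enzyme prepared from human placenta hydrolyses the fluorogenic substrate HMU-PC0 (9 uM final) over 60 min at 37 °C after a 10 min compound preincubation.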
# GCN5L2 inh: qHTS Assay for Inhibitors of GCN5L2; Potency, µM (top dose mostly 58.9 µM), without a hit: at the top dose activity change, negative = inhibition, actives largely listed as inhibitors; GCN5L2 HAT assay, ThioGlo1 CoA-SH fluorescence; hit rate 0.21% among 390,000; Histone acetyltransferase KAT2A (Homo sapiens), Q92830; further: on the % scale 0 is the no-effect control and ±100 the full control effect
#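 qHTS, 1536-well. 20nM enzyme, pH 7.5 HEPES/EDTA/Tween-20 buffer; 15 min compound preinc., RT. Start: 75uM H3(1-25), 70uM AcCoA, 50uM ThioGlo1. Read Ex340/Em540 at t=0 (autofluorescence flag) and t=20 min.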
# p53 reactivation: qHTS assay for re-activators of p53 using a Luc reporter | H1299 p53-A138V BP100-luciferase reporter, luminescence, 24 h | Potency, µM (highest dose often 92.2 µM), for the others: at the highest dose activity change, positive = activation, most hits filed as activators | hit rate 0.063% among 320,000 | AID 504706, 2011; further: % of control where 0% means no effect; nearly all actives have a fitted effect of over 45% in size
#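 H1299 (p53-null), stable ts p53-A138V + BP100-Luc; 1000 cells/well, Opti-MEM/10% FBS; cpd 4 pt, 1:5; 24 h, 37 deg C, 5% CO2; detection reagent 10 min RT; luminescence.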
# AT treatment: qHTS Assay for Identifying a Potential Treatment of Ataxia-Telangiectasia; hit rate 0.19% among 320,000; F2112 A-T fibroblasts, KAP-1 phosphorylation AlphaLISA; neocarzinostatin DNA damage 30 min before lysis; Potency, µM (doses to about 57.5 µM), for the others: at the highest dose activation, actives largely listed as activators; AID 485349, 2010; further: % of control where 0% means no effect; nearly all actives have a fitted effect of over 45% in size
#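 hTERT-immortalized A-T patient fibroblasts (F2112), 500 cells/well in OPTI-MEM, 1% FBS, got compounds for 60 min, then NCS for 30 min at 37C. Lysates were then assayed for phospho-KAP-1 by AlphaLISA (anti-pKAP1 donor, anti-KAP1 acceptor beads), 6 hr at 25C.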
# Tb PFK inh-1: qHTS Assay to Find Inhibitors of T. brucei phosphofructokinase | ATP-dependent 6-phosphofructokinase (Trypanosoma brucei brucei), O15648 | T. brucei PFK, ADP-Glo luminescence | Potency, µM (doses to about 57.5 µM), inactives show at the top dose activity, negative = inhibition, hits mostly inhibitors | hit rate 0.17% among 330,000 | AID 485367, 2010;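 further: 0% = uninhibited 1x PFK enzyme wells and -100% = no-enzyme wells; nearly all actives have a fitted effect of over 60% in size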
#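 In TEA buffer at pH 8.0 with 5 mM MgCl2, enzyme (1.25 nM) converted F6P (0.5 mM) and ATP (0.1 mM) for 45 min at room temperature. ADP product was read by luciferase luminescence.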
# ERG-DNA inh: qHTS for Small Molecule Inhibitors of the ERG Ets/DNA interaction | Transcriptional regulator ERG (Homo sapiens), P11308 | fluorescence polarization, His-ERG Ets domain / labelled DNA | Potency, µM (doses to about 76.9 µM), inactives show top-dose FP activity, negative = inhibition, most hits filed as inhibitors | hit rate 0.028% among 370,000 | AID 624246, 2012; active means well fitted inhibition curve with a large enough effect in the polarisation, with a control signal flat; inconclusive means small, poorly fitted or top-dose-only effect, or effect the other way, or a change in a side signal; inactive means no such curve, though single readings can be large or run the other way; the % refers to the polarisation;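 further: polarization taken with two DNA probes labelled with fluorescein and Texas red; % of control where 0% means no effect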
# Target sequence (P11308 whole entry, looked up, the tested form may be a part): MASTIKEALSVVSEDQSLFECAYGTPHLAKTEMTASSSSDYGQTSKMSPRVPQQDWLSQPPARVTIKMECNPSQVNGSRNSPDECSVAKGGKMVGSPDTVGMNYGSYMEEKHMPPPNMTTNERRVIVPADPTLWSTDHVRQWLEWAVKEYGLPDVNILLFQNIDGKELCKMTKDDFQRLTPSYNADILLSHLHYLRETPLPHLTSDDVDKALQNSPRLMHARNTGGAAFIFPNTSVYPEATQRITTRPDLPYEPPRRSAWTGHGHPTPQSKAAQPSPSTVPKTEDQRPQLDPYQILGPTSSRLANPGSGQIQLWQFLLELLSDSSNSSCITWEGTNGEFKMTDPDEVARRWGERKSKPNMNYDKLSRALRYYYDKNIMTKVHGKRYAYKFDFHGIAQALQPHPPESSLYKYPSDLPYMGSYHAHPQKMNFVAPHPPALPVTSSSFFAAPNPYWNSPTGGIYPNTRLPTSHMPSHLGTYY
#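 His-tagged ERG Ets domain (1 uM in the protein solution; 300mM KCl, 50mM Tris-HCl, 1mM EDTA, 1mM DTT, pH 7.5) received compound, then a probe mix of 5 nM fluorescein-DNA and 100nM Texas-615-DNA. Fluorescence polarization was read for both dyes.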
# TbPFK ATP: Tb PFK orthogonal confirmatory assay using ATP depletion (Kinase-Glo Plus) as an alternative measure of Tb PFK activity: Hit Validation; shares compounds with Tb PFK inh-1; Tb PFK enzyme, ATP depletion, Kinase-Glo Plus luminescence; Potency, µM (titrated, usually from 57.5 µM), without a hit: at the highest dose inhibition; hit rate 47% among 1,100; calls by dose curve; further: nearly all actives have a fitted effect of over 60% in size
# Tb PFK inh-2: Inhibitors of T. brucei phosphofructokinase: Hit Validation | shares compounds with Tb PFK inh-1 | purified T. brucei PFK, ADP-Glo luminescence, 45 min | Potency, µM (top dose mostly 57.5 µM), for the others: at the top dose activity change, negative = inhibition, actives largely listed as inhibitors | hit rate 41% among 1,100 | AID 504637, 2011;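 further: plate controls were full PFK enzyme control for no effect and no enzyme control for full effect; nearly all actives have a fitted effect of over 60% in size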
# Active calls of the source: *; ? = inconclusive; . = no result given; [ ] = another dose, or the depositor's remark. The list is not random: actives were taken first. Their share in the collection is about 0.55%. Unless noted, the call rests on the fitted dose curve; in most records, active means well fitted curve in the direction sought with a large enough effect; inconclusive means small, poorly fitted or top-dose-only effect, or another doubt; inactive means no such curve, though single readings can be large; an effect the other way counts as inactive or inconclusive. Potency means the concentration at half of the fitted maximal effect.
SMILES,S-ASM inh,GCN5L2 inh,p53 reactivation,AT treatment,Tb PFK inh-1,ERG-DNA inh,TbPFK ATP,Tb PFK inh-2
CC(C)(C)C(=O)c1cn(CC(=O)NCc2ccco2)c2ccccc12,-1.8%,2.4%,7.4%,3.2%,4.1%,6.5%,.,.
O=C(Cc1ccccc1)N1CCN(Cc2ccc(Cl)cc2)CC1,2.6%,.,.,.,.,-11.2%,.,.
Cc1cc(C)c(C)c(S(=O)(=O)N2CCC(C(=O)OCC(=O)N3c4ccccc4NC(=O)C3(C)C)CC2)c1C,-3.7%,-11.4%,-2.7%,2.8%,?,-2.3%,?,?
CC(C)OC(=O)Nc1cccc(Cl)c1,.,-1.2%,.,.,.,.,.,.
NNC(=O)CNc1cccc(Cl)c1,3.7%,3.0%,-1.8%,-1.6%,12µM*,0.9%,23.9µM*,26.9µM*
C[C@](O)(CS(=O)(=O)c1ccc(F)cc1)C(=O)Nc1ccc(C#N)c(C(F)(F)F)c1,.,-5.6%,.,.,.,.,.,.
CC(CN)CC(=O)O (configuration not stated),.,-0.3%,.,.,.,.,.,.
O=Cc1cccc(OC(=O)/C=C/c2ccco2)c1,-1.9%,?,.,3.3%,23.9µM*,5.5%,6.75µM*,12µM*
CC(=O)OC1CC2C(C)(C)C(=O)C=C[C@]2(C)C2CC[C@]3(C)C(=CC(=O)OC3c3ccoc3)[C@]12C (some centres not stated),.,11.3%,.,.,.,.,.,.
O[C@@H]1[C@@H]2O[P@@](O)(=S)OC[C@H]2O[C@H]1n1cnc2cc(Cl)c(Cl)cc21,.,-3.7%,.,.,.,.,.,.
O=C1OC(Nc2ccc(F)c([N+](=O)[O-])c2)c2ccccc21 (configuration not stated),1.0%,-1.3%,-1.2%,-9.1%,15.1µM*,-1.6%,21.3µM*,?
O=C(COC(=O)Cc1cccc(C(F)(F)F)c1)NCc1ccco1,-7.6%,-9.5%,20.5%,5.3%,8.49µM*,-5.5%,3.79µM*,10.7µM*
C[C@H]1[C@@H](O)[C@@H](C)/C=C\C=CCC\C=C/C=C\C=C/C=C[C@@H](O[C@H]2O[C@@H](C)[C@@H](O)[C@@H](N)[C@@H]2O)C[C@@H]2O[C@@](O)(C[C@@H](O)[C@H]2C(=O)O)C[C@@H](O)[C@@H](O)CC[C@@H](O)C[C@@H](O)C[C@@H](O)CC(=O)O[C@H]1C,.,-7.1%[21.4 µM],.,.,.,.,.,.
COc1cc(OC)cc(C(=O)OCC(=O)NCc2ccco2)c1,-2.9%,-23.7%,2.5%,-3.5%,15.1µM*,-4.3%,?,?
O=C(/C=C\c1ccc(Cl)cc1)N[C@@]12CCC(=O)[C@@H]3Oc4c(O)ccc5c4[C@@]31CCN(CC1CC1)[C@@H]2C5,.,-16.7%,.,.,.,.,.,.
O=C(O)Cc1sc(-c2ccccc2Cl)nc1-c1ccccc1,7.5%,-2.6%,-2.0%,-6.6%,?,15.9%,0.1%,12.4%
O=C(Cc1ccc(Cl)cc1)N/N=C/c1cccc(O)c1,-7.8%,-4.2%,.,-0.8%,9.53µM*,9.6%,10.7µM*,12µM*
CN(C(=O)Nc1ccc(Cl)c(Cl)c1)c1ccccc1C(=O)O,55.8%,-0.1%,18.8%,-1.1%,15.1µM*,-3.8%,?,?
Cc1c(Cl)sn(-c2ccc(Cl)cc2)c1=O,0.6%,10µM*,-7.2%,-10.5%,6.75µM*,-6.1%,3.01µM*,5.36µM*
NCCCNCCCCNCCCNC(=O)Cc1ccc(O)cc1,.,12.7%[12.7 µM],.,.,.,.,.,.
C[N+](C)(C)CCCl,.,0.0%,.,.,.,.,.,.
C[C@@H]1NCCc2cc(O)c(O)cc21,0.7%,-1.1%,-7.7%,-8.1%,?,-0.6%,8.49µM*,?
COc1ccc(/C=C/C(=O)Nc2ccccc2C(=O)O)cc1,11.6%,-11.6%,-8.2%,0.2%,?,-0.5%,-30.9%,?
Nc1c([N+](=O)[O-])ccc(Oc2ccccc2)c1Cl,.,5.4%,.,.,.,.,.,.
Nc1nnc(Cc2cccc(Br)c2)s1,1.3%,-2.0%,-0.5%,12.2%,?,-3.2%,21.3µM*,30.1µM*
SMILES,S-ASM inh,GCN5L2 inh,p53 reactivation,AT treatment,Tb PFK inh-1,ERG-DNA inh,TbPFK ATP,Tb PFK inh-2
O=[N+]([O-])/C=C\c1ccc(N2CCCC2)c(F)c1,-3.8%,-10.7%,-8.1%,3.6%,?,1.0%,2.39µM*,6.01µM*
COc1ccc(/C=N/NC(=O)Cc2ccc(Cl)cc2)cc1OC,-5.5%,-2.0%,0.0%,3.2%,?,3.5%,?,?
O=C(O)c1ccc(N=Nc2c(O)[nH]c3cc(Cl)ccc23)cc1,-0.9%,-6.7%,5.1%,-16.9%,?,-2.0%,-25.4%,?
CN(CC(=O)O)C(=O)[C@H](Cc1ccccc1)NC(=O)[C@@H](CCCN=C(N)N)NC(=O)[C@@H](N)Cc1ccc(O)cc1,.,-19.3%,.,.,.,.,.,.
CC(CNc1ccccc1O)C(=O)O (configuration not stated),-1.8%,-2.7%,4.0%,-5.7%,23.9µM*,-5.0%,?,?
COc1ccc(/C=C/c2cc(O)cc(O)c2)cc1,.,-21.6%,.,.,.,.,.,.
N#Cc1ccc(CN2CC[C@@]3(CCCNC3)C2)cc1,.,2.5%,.,.,.,.,.,.
N[C@H](CCP(=O)(O)O)C(=O)O,.,-8.4%,.,.,.,.,.,.
C/C=C1/C[C@@H](C)[C@](O)(CO)C(=O)OCC2=CCN3CC[C@@H](OC1=O)C23 (some centres not stated),.,-5.4%,.,.,.,.,.,.
CCN(CC)/[N+]([O-])=N/O,.,9.7%,.,.,.,.,.,.
CCn1cc(/C=N\NC(=O)Cc2ccc(Cl)cc2)cn1,-0.9%,-3.8%,15.0%,3.6%,19µM*,.,7.57µM*,15.1µM*
COc1ccc2o/c(=N/NC(=O)c3cccs3)c(C(N)=O)cc2c1,-10.6%,-20.5%,?,-4.2%,?,-8.2%,-31.1%,?
CN(C)C(=O)Nc1ccc(-n2nc(C(C)(C)C)oc2=O)c(Cl)c1,.,-20.2%,.,.,.,.,.,.
